Results filed as inconclusive are left out. The source made the active and inactive calls. Unless noted, calls come from the whole dose curve; as a rule, active = well fitted curve in the direction sought with a large enough effect; inconclusive = small, poorly fitted or top-dose-only effect, or another doubt; inactive = no such curve, though single readings can be large; an effect the other way counts as inactive or inconclusive.
Legend:
[1] = Cell Viability - HUV-EC-C (AID 542);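 note: cells exposed to compound for 40 hours; % is set by controls: 0 for no effect and ±100 for the full control effect; nearly all actives have a fitted effect of over 35% in size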
How it was run: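 Luminescent ATP read-out (CellTiter-Glo, 20 min room temperature) after 40 hr compound treatment of HUV-EC-C cells at 37 °C. Concentration-response data fitted with the standard Hill equation to give AC50; tamoxifen and doxorubicin served as positive controls.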

[2] = Cellular Toxicity (caspase-3) Jurkat (AID 655); details: Jurkat caspase-3 activation, luminescence; caspase-3 activation: at 92.2 µM (top of the series), DMSO = 0%, tamoxifen = 100%;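 note: cells exposed to compound for 16 h at 37 °C before reading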
How it was run: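 Luminescent Caspase-Glo 3/7 read-out (20 min, room temperature) after 16 h compound treatment at 37 C of 5000 Jurkat cells per well. AC50 derived by Hill-equation fitting, scaled between DMSO basal and 100 uM tamoxifen stimulation.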

[3] = MultiTox-Fluor Cytotoxicity Assay - LYMP1-001 - Dead Cells (AID 946);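 note: 0% = DMSO and 100% = tetraoctylammonium bromide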
How it was run: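 LYMP1-001 lymphoblastoid cells (2500/well) treated 16 h at 37 C. Dead-cell protease cleavage of bis-AAF-R110 read at Ex/Em 485/520. Normalized to DMSO and 15 uM tetraoctylammonium bromide; AC50 from Hill fits.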

[4] = Cell Viability - LYMP1-002 - Assay at 16 hr (AID 948);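 note: 0% = DMSO alone and full effect = 92 µM tetraoctylammonium bromide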
How it was run: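 ATP luminescence (CellTiter-Glo) was measured after 16 hr compound exposure at 37 C of 2500 lymphoblastoid LYMP1-002 cells per well. Concentration-response curves were fitted with the Hill equation to give AC50.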

[5] = MultiTox-Fluor Cytotoxicity Assay - LYMP1-003 - Dead Cells (AID 961);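 note: 0% = DMSO and 100% = tetraoctylammonium bromide; nearly all actives have a fitted effect of over 70% in size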
How it was run: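 LYMP1-003 human lymphoblastoid cells (2500/well) exposed to compound 16 h at 37 C in complete medium; dead-cell protease read with bis-AAF-R110 fluorescence (Ex/Em 485/520) after 60 min at room temperature. Normalized to DMSO and 15 uM tetraoctylammonium bromide; AC50 from Hill fit.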

[6] = Cell Viability - LYMP2-003 (AID 965);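 note: cells exposed to compounds for 24 h before reading; nearly all actives have a fitted effect of over 50% in size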; note: potency is the fitted concentration of half-maximal effect
How it was run: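 CellTiter-Glo luminescence quantified ATP loss after 24 h compound treatment of LYMP2-003 lymphoblastoid cells at 37 C. Titration series were fitted with the standard Hill equation to give AC50.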

[7] = Cell Viability - LYMP2-011 (AID 969);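 note: cells exposed to compound for 24 hours; 0% = DMSO only and full inhibition = 92 µM tetraoctylammonium bromide; nearly all actives have a fitted effect of over 60% in size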
How it was run: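 Luminescent ATP read-out (CellTiter-Glo, 30 min RT) after 24 hr compound exposure at 37 C in human lymphoblastoid cells, 2500 cells/well. Decreasing ATP indicates cytotoxicity; AC50 from standard Hill fit.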

[8] = Cell Viability - LYMP2-013 (AID 970);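 note: 0% = DMSO only and full inhibition = tetraoctylammonium bromide control; nearly all actives have a fitted effect of over 55% in size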
How it was run: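 CellTiter-Glo luminescence (cellular ATP) read after 30 min at RT. Cells: human lymphoblastoid line, 2500/well, 24 hr compound exposure at 37 C. Tetraoctylammonium bromide positive control; AC50 via standard Hill fit of qHTS titrations.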

[9] = Cell Viability - LYMP2-002 (AID 977);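 note: plate controls were DMSO only for no effect and 92 µM tetraoctylammonium bromide for full effect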
How it was run: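 In this qHTS viability screen, 2500 human lymphoblastoid cells per well receive compound for 24 hr at 37 C, and luciferase-based ATP luminescence gives the viability signal. Tetraoctylammonium bromide serves as positive control.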

[10] = Cell Viability - LYMP2-008 (AID 980); note: % is set by controls: 0 for no effect and ±100 for the full control effect; nearly all actives have a fitted effect of over 60% in size
How it was run: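 Luminescent ATP read-out (CellTiter-Glo, 30 min RT) after 24 hr compound exposure at 37 C of human lymphoblastoid cells in complete medium. Decrease in ATP taken as cytotoxicity; AC50 derived by standard Hill fit of qHTS concentration-response data.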

[11] = Cell Viability - LYMP2-024 (AID 988);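 note: plate controls were DMSO only for no effect and 92 µM tetraoctylammonium bromide for full effect; nearly all actives have a fitted effect of over 60% in size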
How it was run: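 ATP-based luminescence (CellTiter-Glo, 30 min RT) after 24 h compound exposure at 37 C of 2500 lymphoblastoid cells/well; decrease in ATP taken as cytotoxicity. qHTS concentration-response fitted to standard Hill equation for AC50.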

[12] = Cell Viability - LYMP2-026 (AID 989); note: % is set by controls: 0 for no effect and ±100 for the full control effect; nearly all actives have a fitted effect of over 50% in size
How it was run: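 qHTS cytotoxicity: 2500 cells/well, 5 hr 37 C, compound 24 hr 37 C, CellTiter-Glo 30 min RT, luminescence. Tetraoctylammonium bromide positive control. AC50 via standard Hill fit.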

[13] = molecular target: Tumor necrosis factor (Homo sapiens) (UniProt P01375); assay: qHTS assay to identify small molecules that stimulate Tumor Necrosis Factor-alpha (TNF-alpha) secretion (AID 651757; active = well fitted curve in the direction sought with a large enough effect in the signal ratio; the % refers to the signal ratio; note: 0% is about no effect)
Tumor necrosis factor (Homo sapiens), sequence (P01375 whole entry, looked up): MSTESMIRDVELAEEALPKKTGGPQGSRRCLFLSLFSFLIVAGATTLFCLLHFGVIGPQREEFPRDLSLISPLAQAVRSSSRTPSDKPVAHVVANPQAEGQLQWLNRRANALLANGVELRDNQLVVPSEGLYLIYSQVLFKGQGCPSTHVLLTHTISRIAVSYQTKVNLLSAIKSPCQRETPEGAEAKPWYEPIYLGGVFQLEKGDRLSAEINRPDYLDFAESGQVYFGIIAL
How it was run: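 THP-1 cells, 3000/well; compound 17 hrs, 37 C; add cryptate/XL665 anti-TNF-alpha antibody pair; 3 hr RT; TR-FRET (HTRF) read of secreted TNF-alpha. Quantitative HTS format.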

[14] = molecular target: Nuclear receptor subfamily 1 group I member 2 (Rattus norvegicus) (UniProt Q9R1A7); assay: qHTS assay for small molecule activators of the rat pregnane X receptor (rPXR) signaling pathway (AID 651751; call rule not given here; note: 0% is about no effect); details: rPXR reporter cells, luciferase (One-Glo), 24 h
Nuclear receptor subfamily 1 group I member 2 (Rattus norvegicus), sequence (Q9R1A7 whole entry, looked up): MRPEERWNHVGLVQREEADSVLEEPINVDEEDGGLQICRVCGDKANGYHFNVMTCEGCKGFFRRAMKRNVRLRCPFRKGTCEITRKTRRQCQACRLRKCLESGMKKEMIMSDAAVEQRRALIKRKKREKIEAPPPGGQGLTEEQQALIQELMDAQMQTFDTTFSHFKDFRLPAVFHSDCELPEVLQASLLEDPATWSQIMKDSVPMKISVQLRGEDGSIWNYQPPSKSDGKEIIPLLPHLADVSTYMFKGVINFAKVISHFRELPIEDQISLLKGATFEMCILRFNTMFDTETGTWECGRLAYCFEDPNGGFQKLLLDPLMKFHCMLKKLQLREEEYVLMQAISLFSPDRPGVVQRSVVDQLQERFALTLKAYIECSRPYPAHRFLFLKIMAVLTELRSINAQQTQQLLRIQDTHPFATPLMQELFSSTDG

[15] = qHTS assay for small molecule activators of the human pregnane X receptor (PXR) signaling pathway (AID 720659; call rule not given here; note: 0% is about no effect)
[16] = MultiTox-Fluor Cytotoxicity Assay - LYMP1-001 - Live Cells (AID 947);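 note: 0% = DMSO only and full inhibition = tetraoctylammonium bromide control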
[17] = Cell Viability - LYMP2-009 (AID 968);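 note: 0% = DMSO alone and the full-kill end = tetraoctylammonium bromide at 92 µM; nearly all actives have a fitted effect of over 55% in size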
[18] = Cell Viability - Jurkat (AID 426;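 active = dose-dependent loss of cell ATP signal giving a full or clear fitted curve, ranked by lower potency value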;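 note: potency is the fitted concentration of half-maximal effect; cells exposed to compound for 40 hours at 37 °C before ATP read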); details: qHTS
How it was run: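 Luminescent ATP read-out (CellTiter-Glo, 20 min at room temperature) after 40 hr compound exposure at 37 °C of Jurkat E6-1 cells, 5000/well. Decreased ATP taken as cytotoxicity; AC50 from standard Hill equation.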

[19] = Cell Viability - LYMP2-005 (AID 967);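 note: plate controls were DMSO only for no effect and 92 µM tetraoctylammonium bromide control for full effect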
How it was run: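 LYMP2-005 human lymphoblastoid cells (2500/well) were treated with compounds for 24 h at 37 C. Intracellular ATP was then measured by CellTiter-Glo luminescence after 30 min at room temperature. AC50 values came from Hill-equation fits of qHTS concentration-response data.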

[20] = qHTS assay for small molecule agonists of the antioxidant response element (ARE) signaling pathway measured by Nrf2-dependant transcriptional activity (AID 720636; active = well fitted curve in the direction sought with a large enough effect in the repeat runs; an effect the other way counts as inactive or inconclusive;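 note: HepG2 cells with an ARE-driven luciferase reporter; % of control where 0% means no effect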)
How it was run: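 In HepG2 cells engineered with an Nrf2-responsive luciferase gene, ARE induction was quantified as luminescence after 16 hr compound treatment at 37 C.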

CC(C)[N+](=O)[O-]
inactive: Potency [1] | caspase-3 activation [2] 1.63% | outcome [3] | outcome [4] | Potency [5] | Potency [6] | Potency [7] | Potency [8] | Potency [9] | Potency [10] | Potency [11] | Potency [12] | outcome [13] | max response [14] 1.27% | outcome [15]

O=C(O)C(Br)Br
inactive: Potency [1] | caspase-3 activation [2] 6.46% | outcome [3] | outcome [16] | Potency [5] | Potency [17] | Potency [7] | Potency [10] | Potency [11] | Potency [12] | outcome [13] | max response [14] 1.77% | outcome [15]

C=CC(=O)OCC(C)C
inactive: Potency [18] > 92 µM | Potency [1] | outcome [3] | outcome [16] | Potency [5] | Potency [6] | Potency [19] | Potency [17] | Potency [7] | Potency [8] | Potency [9] | Potency [10] | Potency [11] | Potency [12] | outcome [13] | Potency [20] | max response [14] -2.18% | outcome [15]

C=CC(=O)OCCO
active: Potency [6] 50.1 µM
inactive: Potency [1] | caspase-3 activation [2] 15.3% | outcome [3] | outcome [16] | outcome [4] | Potency [5] | Potency [9] | Potency [12] | outcome [13] | Potency [20] | max response [14] 0.767% | outcome [15]

O=[N+]([O-])c1cc(Cl)c(Cl)c(Cl)c1
inactive: outcome [3] | outcome [16] | outcome [4] | Potency [5] | Potency [6] | Potency [19] | Potency [17] | Potency [7] | Potency [8] | Potency [9] | Potency [10] | Potency [11] | outcome [13] | Potency [20] | max response [14] -3.17% | outcome [15]

CCCCC(CC)COC(=O)c1ccc(C(=O)OCC(CC)CCCC)c(C(=O)OCC(CC)CCCC)c1 (stereo not given)
inactive: Potency [1] | outcome [3] | outcome [16] | outcome [4] | Potency [5] | Potency [6] | Potency [19] | Potency [17] | Potency [7] | Potency [8] | Potency [9] | Potency [10] | outcome [13] | Potency [20] | max response [14] 0.711% | outcome [15]

CCCCOCC1CO1 (stereo not given)
inactive: Potency [18] > 92 µM | Potency [1] | caspase-3 activation [2] -0.958% | outcome [3] | outcome [16] | outcome [4] | Potency [5] | Potency [19] | Potency [17] | Potency [8] | Potency [9] | Potency [10] | Potency [11] | Potency [12] | outcome [13] | Potency [20] | max response [14] 2.3% | outcome [15]

O=C(O)C(Br)CBr (stereo not given)
inactive: Potency [1] | caspase-3 activation [2] 1.63% | outcome [3] | outcome [16] | outcome [4] | Potency [5] | Potency [6] | Potency [19] | Potency [17] | Potency [7] | Potency [8] | Potency [10] | Potency [12] | Potency [20] | max response [14] -3.61% | outcome [15]

Source: PubChem BioAssay (NCATS)
